Records with an inconclusive call do not appear. The source made the active and inactive calls. The call rests on the fitted dose curve; in most records, active means well fitted curve in the direction sought with a large enough effect in the repeat runs; inconclusive means weak or mixed curves; inactive means no such curve, though single readings can be large; an effect the other way counts as inactive or inconclusive.
Key:
[1] = A CellTox Green Cytotoxicity Assay to monitor cytotoxicity in HEK293 cells - 40 hour (AID 1224871); further: nearly all actives have a fitted effect of over 45% in size
In short: (§1)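 Cytotoxicity was tracked continuously in HEK293 cells by a DNA-binding dye excluded from viable cells. Compounds were transferred in DMSO 5 h after seeding; fluorescence was recorded at intervals up to 40 h.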

[2] = qHTS RealTime-Glo MT Cell Viability Assay in HEK293 cells - 16 hour (AID 1224872); further: nearly all actives have a fitted effect of over 50% in size; further: potency means the concentration at half of the fitted maximal effect
In short: (§2)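 HEK293 cells were seeded at 600 cells/well together with NanoLuc luciferase and cell-permeant prosubstrate, preincubated 5 h at 37 C/5% CO2, then given compound in DMSO by pintool. Luminescence from viable-cell prosubstrate reduction was read repeatedly over 40 h.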

[3] = qHTS RealTime-Glo MT Cell Viability Assay in HepG2 cells - 8 hour (AID 1224873); further: nearly all actives have a fitted effect of over 55% in size
In short: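 HepG2 cells (600/well) mixed with RealTime-Glo MT reagent, settled 5 h at 37 C/5% CO2 before compound addition. Nonlytic NanoLuc luminescence from viable-cell prosubstrate reduction read repeatedly during 40 h treatment at 37 C.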

[4] = qHTS RealTime-Glo MT Cell Viability Assay in HEK293 cells - 40 hour (AID 1224874); conditions: RealTime-Glo luminescence; max response: hits give low values; further: nearly all actives have a fitted effect of over 50% in size; further: potency means the concentration at half of the fitted maximal effect
In short: (§3)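 Nonlytic bioluminescent viability monitoring. HEK293 at 600 cells/well with reagent; 5 h settle; compound transfer by pintool; plates held at 37 C and read at set time points.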

[5] = A CellTox Green Cytotoxicity Assay to monitor cytotoxicity in HEK293 cells - 24 hour (AID 1224875); further: series mostly up to about 77 µM; nearly all actives have a fitted effect of over 45% in size
In short: as §1

[6] = A CellTox Green Cytotoxicity Assay to monitor cytotoxicity in HepG2 cells - 16 hour (AID 1224876); further: nearly all actives have a fitted effect of over 45% in size
In short: (§4)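 Real-time, homogeneous cytotoxicity readout: dead-cell DNA staining by CellTox Green in HepG2 monolayers, fluorescence measured at timed intervals up to 40 h of continuous compound exposure.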

[7] = qHTS RealTime-Glo MT Cell Viability Assay in HepG2 cells - 32 hour (AID 1224877); further: nearly all actives have a fitted effect of over 55% in size
In short: (§5)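 HepG2 cells were seeded at 600 cells/well together with NanoLuc luciferase and a cell-permeant prosubstrate, preincubated 5 h at 37 C/5% CO2, then pin-dosed with compounds in DMSO. Nonlytic luminescence from viable cells was read at each time point.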

[8] = A CellTox Green Cytotoxicity Assay to monitor cytotoxicity in HepG2 cells - 24 hour (AID 1224878); further: nearly all actives have a fitted effect of over 45% in size
In short: as §4

[9] = A CellTox Green Cytotoxicity Assay to monitor cytotoxicity in HepG2 cells - 40 hour (AID 1224879); further: nearly all actives have a fitted effect of over 40% in size
In short: as §4

[10] = qHTS RealTime-Glo MT Cell Viability Assay in HEK293 cells - 0 hour (AID 1224880)
In short: as §3

[11] = A CellTox Green Cytotoxicity Assay to monitor cytotoxicity in HEK293 cells - 32 hour (AID 1224881); further: nearly all actives have a fitted effect of over 40% in size
In short: as §1

[12] = A CellTox Green Cytotoxicity Assay to monitor cytotoxicity in HepG2 cells - 0 hour (AID 1224882); further: nearly all actives have a fitted effect of over 35% in size
In short: as §4

[13] = A CellTox Green Cytotoxicity Assay to monitor cytotoxicity in HepG2 cells - 32 hour (AID 1224883); further: nearly all actives have a fitted effect of over 50% in size
In short: as §4

[14] = A CellTox Green Cytotoxicity Assay to monitor cytotoxicity in HEK293 cells - 8 hour (AID 1224884); further: nearly all actives have a fitted effect of over 35% in size
In short: as §1

[15] = qHTS RealTime-Glo MT Cell Viability Assay in HepG2 cells - 16 hour (AID 1224885); further: nearly all actives have a fitted effect of over 50% in size
In short: as §5

[16] = qHTS RealTime-Glo MT Cell Viability Assay in HEK293 cells - 24 hour (AID 1224886); further: nearly all actives have a fitted effect of over 50% in size; further: potency means the concentration at half of the fitted maximal effect
In short: as §2

[17] = qHTS RealTime-Glo MT Cell Viability Assay in HEK293 cells - 8 hour (AID 1224887); further: nearly all actives have a fitted effect of over 50% in size; further: potency means the concentration at half of the fitted maximal effect
In short: as §3

[18] = A CellTox Green Cytotoxicity Assay to monitor cytotoxicity in HEK293 cells - 16 hour (AID 1224888); further: nearly all actives have a fitted effect of over 35% in size
In short: as §1

[19] = qHTS RealTime-Glo MT Cell Viability Assay in HepG2 cells - 0 hour (AID 1224889); further: nearly all actives have a fitted effect of over 50% in size
In short: as §5

[20] = A CellTox Green Cytotoxicity Assay to monitor cytotoxicity in HepG2 cells - 8 hour (AID 1224890); further: nearly all actives have a fitted effect of over 45% in size
In short: as §4
On the % scale 0 is the no-effect control and ±100 the full control effect.

CC(Cl)C(C)Cl (configuration not stated)
inactive: Potency [1] | Potency [2] | Potency [3] | max response [4] 1.04% | Potency [5] | Potency [6] | Potency [7] | Potency [8] | Potency [9] | Potency [10] | Potency [11] | Potency [12] | Potency [13] | Potency [14] | Potency [15] | Potency [16] | Potency [17] | Potency [18] | Potency [19] | Potency [20]

CCCCCCC#N
inactive: Potency [1] | Potency [2] | Potency [3] | max response [4] 1.28% | Potency [5] | Potency [6] | Potency [7] | Potency [8] | Potency [9] | Potency [10] | Potency [11] | Potency [12] | Potency [13] | Potency [14] | Potency [15] | Potency [16] | Potency [17] | Potency [18] | Potency [19] | Potency [20]

C#CCOC(C(=O)OCCN(C)C)(c1ccccc1)c1ccccc1
inactive: Potency [1] | Potency [2] | Potency [3] | max response [4] -21.3% | Potency [5] | Potency [6] | Potency [7] | Potency [8] | Potency [9] | Potency [10] | Potency [11] | Potency [12] | Potency [13] | Potency [14] | Potency [15] | Potency [16] | Potency [17] | Potency [18] | Potency [20]

C=CC(=O)OC(C)(C)C
inactive: Potency [1] | Potency [2] | Potency [3] | max response [4] 13.5% | Potency [5] | Potency [6] | Potency [7] | Potency [8] | Potency [9] | Potency [10] | Potency [11] | Potency [12] | Potency [13] | Potency [14] | Potency [15] | Potency [16] | Potency [17] | Potency [18] | Potency [19] | Potency [20]

CCCCc1c(C)nc(NCC)nc1OS(=O)(=O)N(C)C
active: Potency [2] 12.3 µM | Potency [4] 13.8 µM | Potency [16] 12.3 µM | Potency [17] 9.77 µM
inactive: Potency [1] | Potency [3] | Potency [5] | Potency [6] | Potency [7] | Potency [8] | Potency [9] | Potency [10] | Potency [11] | Potency [12] | Potency [13] | Potency [14] | Potency [15] | Potency [18] | Potency [19] | Potency [20]

Cc1ccc2ccccc2c1
inactive: Potency [1] | Potency [2] | Potency [3] | max response [4] 0.388% | Potency [5] | Potency [6] | Potency [7] | Potency [8] | Potency [9] | Potency [10] | Potency [11] | Potency [12] | Potency [13] | Potency [14] | Potency [15] | Potency [16] | Potency [17] | Potency [18] | Potency [20]

COP(=S)(OC)Oc1cc(Cl)c(I)cc1Cl
inactive: Potency [1] | Potency [2] | Potency [3] | max response [4] -19.9% | Potency [5] | Potency [6] | Potency [7] | Potency [8] | Potency [9] | Potency [10] | Potency [11] | Potency [12] | Potency [13] | Potency [14] | Potency [15] | Potency [16] | Potency [17] | Potency [18] | Potency [19]

— PubChem BioAssay (Tox21)
